From PubChem BioAssay
Potency and affinity values are given separately. Calls of active or inactive are those of the source. Cut-off not given; nearly all actives show IC50 up to about 0.91 µM.

Each compound was assayed against Calcium-dependent protein kinase 4 (Plasmodium falciparum (isolate 3D7)) (UniProt Q8IBS5) (assay: PfCDPK4 kinase inhibitors, biochemical, TCAMS library (AID 1159588)). Settings: recombinant PfCDPK4, Kinase-Glo ATP depletion luminescence.
Sequence of Calcium-dependent protein kinase 4 (Plasmodium falciparum (isolate 3D7)) (Q8IBS5 whole entry, looked up): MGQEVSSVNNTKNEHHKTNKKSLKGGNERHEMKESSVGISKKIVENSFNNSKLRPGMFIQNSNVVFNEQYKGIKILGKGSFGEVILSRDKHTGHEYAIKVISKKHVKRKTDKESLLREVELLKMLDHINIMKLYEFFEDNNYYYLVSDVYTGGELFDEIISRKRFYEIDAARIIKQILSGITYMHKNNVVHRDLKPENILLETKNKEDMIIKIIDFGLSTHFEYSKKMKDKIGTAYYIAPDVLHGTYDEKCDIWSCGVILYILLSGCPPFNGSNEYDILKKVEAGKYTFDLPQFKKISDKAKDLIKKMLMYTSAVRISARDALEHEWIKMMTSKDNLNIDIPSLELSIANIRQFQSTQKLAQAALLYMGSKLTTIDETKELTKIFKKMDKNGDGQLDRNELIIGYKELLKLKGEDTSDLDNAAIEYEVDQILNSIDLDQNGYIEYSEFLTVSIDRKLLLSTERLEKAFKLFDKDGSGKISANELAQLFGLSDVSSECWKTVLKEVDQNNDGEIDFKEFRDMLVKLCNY

outcome, inactive:
Cc1nc(-c2cccc(NCc3ccccc3)c2)[nH]c1C
CS(=O)(=O)NCCCNCc1ccc(-c2cccc(-c3nc4ccc(F)cc4[nH]3)c2)cc1
C=CCNc1cc(-c2ccccn2)nc(-c2ccccn2)n1
O=C(Nc1cccc(C(F)(F)F)c1)c1ccc(S(=O)(=O)NCC2CCCN2CC2CCCCC2)cc1 (centres undefined)
Cc1cc(CN2CCC(Nc3ncc(-c4ccsc4)c4nc(C(F)(F)F)ccc34)CC2)no1
Oc1cccc2ccc(Nc3ccccn3)nc12
C=C[C@]1(C)C[C@@H](OC(=O)c2cncn(COC)c2=O)[C@]2(C)[C@H](C)CC[C@]3(CCC(=O)[C@H]32)[C@@H](C)[C@@H]1O
Cc1cc(C(=O)CN2C(=O)NC3(CCOc4ccccc43)C2=O)c(C)n1Cc1ccc(F)cc1 (centres undefined)
CCCN(CCC)CCCOc1ccc(C(=O)c2c(-c3ccc(OCCCN(CCC)CCC)cc3)oc3ccc(Cl)cc23)cc1
CCN(CC)C(=NCCCCCCN=C(/N=C(\N)Nc1ccc(Cl)c(Cl)c1)N(CC)CC)/N=C(\N)Nc1ccc(Cl)c(Cl)c1
COc1ccc(CNc2nc(NCc3ccc(C(F)(F)F)cc3)c3cc(OC)c(OC)cc3n2)cc1OC
COc1ccc2nccc(N3CCC(O)(CCNCc4ccc5c(n4)NC(=O)CS5)CC3)c2n1
COc1cc(Cc2cnc(N)nc2N)cc(OCCCOc2ccccc2)c1OC
CC1CCCC(NCc2c(O)ccc3ccccc23)C1 (centres undefined)
COc1ccc2nc3cc(Cl)ccc3c(NCc3ccccc3)c2c1
COc1cc2nc(C)nc(Nc3ccc(Oc4ccccc4)cc3)c2cc1OC
O=C(NCc1ccc(F)cc1)Nc1cccc(-c2ccc(-c3nc4ccc(F)cc4[nH]3)cc2)c1
CC1N=C(N)N=C(N)N1OCc1cccc2ccccc12 (centres undefined)
O=C(Nc1ccc2c(c1)CCNCC2)Nc1ccc2ccccc2c1
O=C(C=Cc1ccc(Cl)c(Cl)c1)NCCCCCN1CCC(CCNC(=O)c2cccc3ccccc23)CC1
C(=NNc1ccnc2ccccc12)c1ccncc1
COc1cc2c(cc1S(=O)(=O)c1ccc(NC(=O)c3cccc(C(F)(F)F)c3)cc1)CCN(C)CC2
CC(=O)C1=NN(c2ccc(C)cc2)C(c2cccs2)N1c1ccccc1 (centres undefined)
CCNc1cc(C(=O)N[C@@H](Cc2ccccc2)[C@H](O)CNC(C)(C)c2cccc(OC)c2)cc(N2CCCC2=O)c1
COc1cc(Cc2cnc(N)nc2N)cc(OCCCCCC(N)=O)c1OC
CS(=O)(=O)NCCCNCc1ccc(-c2ccc(-c3nc4ccc(C(F)(F)F)cc4[nH]3)cc2)cc1
O=C(Cc1cccs1)NC(CCCN1CCC(Oc2cccc(Cl)c2)CC1)c1ccc(Cl)c(Cl)c1 (centres undefined)
COc1ccc(-c2cnc(N)c(-c3nc4ccc(Br)cc4[nH]3)c2)cc1
Cc1ccc(F)c(NC(=O)c2c(-c3c(F)cccc3Cl)noc2C)c1
COc1ccc(CNc2nccc3ccc(-c4ccc5nccn5c4)cc23)cc1
CN(C)C(=O)CCCn1c(CNCCCNc2cc(=O)c3ccccc3[nH]2)cc2c(Cl)cc(Cl)cc21
CN1CCc2cc(NS(=O)(=O)c3ccc(-c4ccc(Cl)s4)cc3)c(N3CCCCC3)cc2CC1
Cc1ccc(C(C#N)c2ccc3c(C(F)(F)F)cc(C(F)(F)F)nc3n2)cc1 (centres undefined)
CN(C)CCNCc1ncsc1-c1ccc2c(Nc3ccc(F)cc3Cl)ccnc2c1
O=C(/C=C/c1ccc(Cl)c(Cl)c1)N1CCC(CNCc2cccc3cc[nH]c23)CC1
CC(=O)Nc1ccc(OCCCCN(Cc2ccccc2C(F)(F)F)c2ccc(C(F)(F)F)c(C#N)c2)c(Cl)c1
CS(=O)(=O)N(c1cccc(F)c1)c1cc(C(=O)N[C@@H](Cc2ccccc2)[C@H](O)CNCc2cccc(C(F)(F)F)c2)cc(N2CCCC2=O)c1
CCCCOC(=O)C1=C(C)NC2=C(C(=O)CC(c3ccc(OC)c(OC)c3)C2)C1c1ccc(O)cc1 (centres undefined)
Cc1nn(-c2ccccc2)nc1C(=O)N(Cc1ccc(-c2ccc(CNCCc3ccc(S(C)(=O)=O)cc3)cn2)cc1)C(C)CN(C)C (centres undefined)
